# Laboratory results from PubChem BioAssay (EPA / NIEHS).
# Several values for one entry are separate records, joined by “and”; a condition that tells them apart may be missing. Equal entries are not always repeated. The source holds several records for some structures; these can differ, active in one and inactive in another. Activity calls are given as the source filed them. Rule for the calls: active = hit-call score of the fitted dose curve at least 0.9, where 1 is the maximum; inactive = score below 0.9.
# Test: CCTE_Shafer_MEA_dev_interburst_interval_mean: CCTE's Neural Network Formation Assay for Mean Interburst Interval, Shafer Lab (AID 2284046)
# Protocol: CCTE_Shafer_MEA_dev assay is conducted using Axion Biosystems 48 well microelectrode array (MEA) plates and Maestro recording system. Each well of the MEA plate contains a grid of 16 microelectrodes embedded in the culture surface. Electrically active cells, such as neurons, can be cultured over the electrodes, and electrical activity in these cells can be recorded extracellularly. The spontaneous firing of neurons is captured from each electrode on a microsecond timescale providing both temporally and spatially precise data. […] The CCTE_Shafer_MEA_dev assay uses primary cultures of rat cortical neurons. Recordings are made on days post-plating 5, 7, 9 and 12. As these cultures mature over time, neural networks develop functional activity and form cohesive networks in which electrical activity can be highly coordinated. CCTE_Shafer_MEA_dev_interburst_interval_mean is 1 of 19 assay components of the CCTE_Shafer_MEA_dev assay. It measures the average time interval between consecutive single-electrode bursts (temporally-clustered groups of action potential firing) during a recording in a microelectrode array (MEA) using Axion Biosystems Maestro 768 channel amplifier with the AxIS adaptive spike detector. The mean inter-burst interval is averaged across the actively bursting electrodes to report a well-mean value. To collapse across multiple recordings made on days post-plating 5, 7, 9 and 12, the trapezoidal area-under-the-curve of the component is calculated.Data from the assay component CCTE_Shafer_MEA_dev_interburst_interval_mean was analyzed into 1 assay endpoint. This assay endpoint, CCTE_Shafer_MEA_dev_interburst_interval_mean, was analyzed in the negative analysis fitting direction relative to DMSO as the negative control and baseline of activity. Using a type of functional reporter, gain or loss-of-signal activity can be used to understand electrical activity.
# On the day prior to culture, each well was coated thoroughly with 150 uL of 0.05% polyethyleneimine (PEI, Sigma Cat P3143) in 50 mM HEPES (Sigma Cat H7523) at a pH of 8. The plate was incubated at 37C for one hour. PEI was rinsed out with 500 uL of sterile water three times. Plates were stored at 4C until the day of culture. This culture was plated at a seeding density of 1.5 x 10^5 cells/well on a 48-well MEA plate, prepared as described above. Cells were administered via a 25 uL media/laminin ([…]; Sigma Cat L2020-1MG) drop directly onto the microelectrode array, as adding the cells with the laminin results in better attachment than pre-coating with laminin. After 2 hours, an additional 475 uL of cortical media was added and the cells returned to the incubator. Exposure starts at day 0 of plating and is continued over twelve days of network development until the experiment is terminated. Cells are fed with fresh medium on DIV 5 and 9, following the recordings on those days. The entire volume of media in the well is exchanged and any vehicle or compound treatment is renewed. Complete details are found in OP-NHEERL/ISTD/SBB/TJS/2015-03-r0 (available on request, email shafer.tim@epa.gov). Measurement of the electrical activity is non-invasive, and recordings can be made from the same plate over multiple different days of the culture. In cortical neurons, this allows for the measurement of extracellular action potentials over the period during which networks form in the MEA plate.
SMILES,outcome,AC50
CCCCNC(=O)n1c(NC(=O)OC)nc2ccccc21,inactive,–
CCNc1nc(Cl)nc(NC(C)C)n1,inactive,–
CC(C)(C)c1ccc(CSc2cnn(C(C)(C)C)c(=O)c2Cl)cc1,–,3 nM (active)
Cc1c(F)c(F)c(COC(=O)C2C(/C=C(\Cl)C(F)(F)F)C2(C)C)c(F)c1F (configuration not stated),inactive,–
CN(C)C(=S)SSC(=S)N(C)C,–,11.6 nM (active)
CNC(=O)ON=CC(C)(C)SC,inactive,–
CCCCOC(=O)c1ccccc1C(=O)OCCCC,inactive,–
COc1ccc(C(c2ccc(OC)cc2)C(Cl)(Cl)Cl)cc1,inactive,–
CCCCNC(=O)OCC#CI,–,3.24 µM (active) and 2.21 µM (active)
C=CCC1=C(C)C(OC(=O)C2C(C=C(C)C)C2(C)C)CC1=O (configuration not stated),inactive,–
CCCCC(CC)COC(=O)c1ccccc1C(=O)OCC(CC)CCCC (configuration not stated),inactive,12600 nM (active)
N#Cc1nn(-c2c(Cl)cc(C(F)(F)F)cc2Cl)c(N)c1S(=O)C(F)(F)F (configuration not stated),inactive,–
CCOC(=O)CC(SP(=S)(OC)OC)C(=O)OCC (configuration not stated),–,16.8 µM (active) and 15 µM (active)
C=CCC1=C(C)[C@@H](OC(=O)[C@@H]2[C@@H](C=C(C)C)C2(C)C)CC1=O,inactive,–
COC(=O)N(OC)c1ccccc1COc1ccn(-c2ccc(Cl)cc2)n1,–,264 nM (active) and 13.7 nM (active)
COP(=S)(OC)Oc1nc(Cl)c(Cl)cc1Cl,inactive,–
CCOc1cc(Oc2ccc(C(F)(F)F)cc2Cl)ccc1[N+](=O)[O-],–,4760 nM (active)
CO/C=C(/C(=O)OC)c1ccccc1Oc1cc(Oc2ccccc2C#N)ncn1,–,2.29 µM (active) and 1.06 µM (active)
Cc1ccc(-c2c(Cl)nc(C#N)n2S(=O)(=O)N(C)C)cc1,inactive,–
C=CC1(C)OC(=O)N(c2cc(Cl)cc(Cl)c2)C1=O (configuration not stated),inactive,–
COP(N)(=O)SC (configuration not stated),inactive,–
